# Screening results: PubChem, Buhrlage Lab, Dana-Farber Cancer Institute and Novartis Institutes for BioMedical Research (Cambridge, Mass)
# USP8 block: blocks human USP8 ubiquitin-rhodamine cleavage; purified USP8, Ub-rhodamine cleavage fluorescence, 30 min; inhibition, % at 20 µM; hit rate 4.2% among 47,000
# OTUD3 inh: human OTUD3 deubiquitinase inhibition; Q5T2D3; purified OTUD3, Ub-rhodamine fluorescence, 2 h; inhibition, % at 25 µM; hit rate 0.7% among 47,000; AID 1645858
# USP17 block: human USP17-like deubiquitinase inhibition. inhibition, % at 50 µM. purified USP17, Ub-rhodamine cleavage fluorescence, 3 h. A8MUK1. hit rate 6.5% among 47,000
# USP7 block: blocks human USP7 ubiquitin-rhodamine cleavage; inhibition, % at 20 µM; AID 1645854; purified USP7, Ub-rhodamine cleavage fluorescence; Q93009; hit rate 0.3% among 47,000
# UCHL1 block: human UCHL1 deubiquitinase inhibition. inhibition, % at 20 µM. purified UCHL1, Ub-rhodamine cleavage fluorescence. P09936. hit rate 0.2% among 47,000
# USP10 inh: inhibitors of human USP10 deubiquitinase; Q14694; purified USP10, Ub-rhodamine fluorescence, 60 min; inhibition, % at 20 µM; hit rate 1.1% among 47,000
# Target sequence (Q14694 whole entry, looked up): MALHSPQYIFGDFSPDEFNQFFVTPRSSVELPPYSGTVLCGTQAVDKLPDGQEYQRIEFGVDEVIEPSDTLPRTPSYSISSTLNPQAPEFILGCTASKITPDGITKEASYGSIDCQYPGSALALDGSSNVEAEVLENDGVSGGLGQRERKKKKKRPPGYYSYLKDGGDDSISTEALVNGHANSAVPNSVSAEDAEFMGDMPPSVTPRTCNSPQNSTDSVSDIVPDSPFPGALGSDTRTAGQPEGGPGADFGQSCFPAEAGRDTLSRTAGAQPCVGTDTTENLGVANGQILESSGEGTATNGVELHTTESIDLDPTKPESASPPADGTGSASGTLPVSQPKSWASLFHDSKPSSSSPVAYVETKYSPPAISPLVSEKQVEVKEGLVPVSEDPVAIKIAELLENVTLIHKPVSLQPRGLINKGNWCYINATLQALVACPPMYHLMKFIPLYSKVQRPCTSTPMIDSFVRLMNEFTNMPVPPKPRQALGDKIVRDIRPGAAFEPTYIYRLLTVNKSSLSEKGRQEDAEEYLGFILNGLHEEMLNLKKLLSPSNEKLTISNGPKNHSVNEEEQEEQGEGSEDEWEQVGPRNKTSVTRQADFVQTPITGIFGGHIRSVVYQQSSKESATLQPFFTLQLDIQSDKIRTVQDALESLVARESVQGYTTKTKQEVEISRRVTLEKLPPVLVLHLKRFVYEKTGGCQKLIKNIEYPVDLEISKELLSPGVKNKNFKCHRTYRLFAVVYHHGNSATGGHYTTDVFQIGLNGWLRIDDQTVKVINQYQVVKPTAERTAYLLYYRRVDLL
# * = called active by the depositor; x = no result shown. The list is not random: actives were taken first. Their share in the collection is about 9.2%. Cut-off read from the data, not from the text of the source: active = inhibition above about 30%; inactive = the rest.
SMILES,USP8 block,OTUD3 inh,USP17 block,USP7 block,UCHL1 block,USP10 inh
Cc1ccc(-n2nc(C)c3c(C)cc(C(=O)NCc4cccs4)nc32)cc1,-0.5,26.4,31.2*,-5.1,3.3,0.3
Cc1noc(C)c1CN1CCC(NC(=O)c2ccc(F)cc2)C1 (configuration not stated),-9.9,-0.2,-2.9,-4.6,-2.5,-1.1
O=C(Nc1cccnc1Cl)c1cc(-c2ccco2)on1,-21.9,0.8,-3.1,-14.5,-8.8,-5.0
Cc1ccc(CNC(=O)Cn2c(=O)c3sccc3n(CC(=O)Nc3ccc4c(c3)OCCO4)c2=O)cc1,7.4,-8.4,59.6*,2.7,-0.1,21.7
O=C(NCc1cccnc1)c1cccnc1-c1nc2ccccc2s1,1.4,3.1,15.6,-2.8,2.0,1.4
O=C(Nc1ccc(Oc2ccccc2)cc1)c1c(F)cccc1Cl,-112.0,8.0,-1.9,2.8,5.1,7.6
COc1cccc(-c2nc3cnccn3c2NCc2ccc3c(c2)OCO3)c1OC,-231.7,-198.6,-166.8,1.0,-0.3,-5.8
O=C(CCc1ccc(S(=O)(=O)N2CCOCC2)cc1)OCC(=O)c1ccc(-c2ccccc2)cc1,31.4*,11.0,25.1,10.4,1.2,37.7*
Cc1ccc(NC(=O)c2ccn(COc3ccc(Cl)c(C)c3)n2)nc1,18.9,-0.5,33.9*,3.7,-0.1,7.2
Cc1noc(-c2ccc(SCC(=O)Nc3cccc(C)c3C)nc2)n1,4.3,-0.6,0.5,4.9,2.1,2.2
O=C(CCCCn1c(=O)c2ccccc2n(CC(=O)Nc2ccc(Br)cc2F)c1=O)NCc1ccco1,-230.9,-172.4,-133.8,-160.8,-169.0,-10.5
Cc1nocc1C(=O)N1CCN(C2CCN(Cc3ccccc3Cl)CC2)C(=O)C1,-4.3,-0.1,-1.8,-4.3,-3.0,-0.1
Cn1cc2nc(SCC(=O)Nc3ccc(Cl)cc3F)n(CC3CC3)c(=O)c2n1,32.0*,-4.1,17.6,-13.6,-0.9,1.4
CCOC(=O)c1cnc(C(F)(F)F)nc1Sc1n[nH]c(-c2cccs2)n1,9.4,8.9,85.8*,6.5,-2.4,-1.7
COc1cccc(CNC(=O)c2ccc(Cl)c([N+](=O)[O-])c2)c1,-93.0,19.0,-3.0,1.1,1.2,-0.1
CCc1nc2c(NS(=O)(=O)c3ccc(F)cc3)cccn2n1,-10.5,-39.7,-40.7,-8.5,-6.7,-9.5
Cc1cc(=O)n2c3c(c4c(cc13)c(CO)cc(=O)n4C)OC2,40.5*,5.8,85.0*,-0.4,6.5,5.9
COc1cc(OC)cc(-n2c(=O)c3sccc3n(CC(=O)Nc3ccc(C)cc3)c2=O)c1,2.4,4.5,62.0*,7.0,1.9,15.7
O=c1cc(-c2ccc(O)c(O)c2)oc2cc(O)cc(O)c12,31.4*,101.0*,99.5*,10.7,24.8,36.0*
Cc1cc(=O)n2nc(-c3ccc(Cl)cc3)nc2n1CC(=O)N(C)Cc1ccccc1,1.6,9.2,17.7,-40.4,2.1,-3.1
Cc1cccc(NC(=O)CSc2nnc(-c3cnccn3)n2Cc2ccco2)c1,14.2,3.8,23.1,0.7,2.7,-0.8
Cc1ccc(CNC(=O)c2ccccc2NC(=O)CNCC2CCCO2)cc1 (configuration not stated),-77.8,3.4,-8.6,-4.1,1.0,-0.7
CC1=C(c2ccccc2)S(=O)(=O)N(CC(=O)Nc2cccc(Cl)c2)C1=O,16.3,25.6,30.5*,7.4,5.3,6.9
Cn1cnnc1Sc1ncnc(N)c1[N+](=O)[O-],-107.9,27.8,3.2,-2.3,0.6,3.2
COc1ccccc1NC(=O)c1cc(-c2ccccn2)nc2ccccc12,8.9,9.9,58.6*,8.8,3.4,12.8
SMILES,USP8 block,OTUD3 inh,USP17 block,USP7 block,UCHL1 block,USP10 inh
COc1ccc(C2CC(=O)Nc3cc4c(cc32)OCO4)cc1OC (configuration not stated),7.6,5.4,5.7,8.3,3.7,2.2
COc1cc(Cl)c(NC(=O)C2Cc3ccccc3N2C(=O)c2ccccc2)c(OC)c1 (configuration not stated),-7.6,-2.2,0.0,0.8,1.4,35.6*
COc1cccc(CNC(=O)Cn2c(N3CCCC3)nc(C)cc2=O)c1,-20.0,-1.9,-0.2,4.5,-2.3,1.4
CSCCC(NC(=O)c1ccccc1)c1nc2ccccc2n1CC(=O)Nc1ccccc1 (configuration not stated),46.5*,3.1,-35.7,10.6,2.1,40.8*
CC1=C(c2ccc(Cl)cc2)S(=O)(=O)N=C1N1CCC(NC(=O)C2CCOC2)CC1 (configuration not stated),0.1,3.4,14.5,2.5,3.0,0.9
O=C1CN(C(=O)COC(=O)Cc2c(Cl)cccc2Cl)c2ccccc2N1,8.0,-0.1,-1.7,-0.4,-0.2,-4.2
Cc1ccc(C(=O)Nc2ncc3c(Cl)cccc3n2)cc1,15.9,6.6,30.9*,5.7,3.7,5.0
COc1ccc(NC(=O)Cn2c(=O)n(CCCC(=O)NC3CCN(Cc4ccccc4)CC3)c(=O)c3ccccc32)cc1Cl,3.4,-0.2,0.0,-3.9,-3.0,-2.0
Cc1ccc2nc(N3CCc4ccccc4C3)c3nncn3c2c1,44.7*,20.5,58.9*,2.9,-1.8,-6.9
Cc1ccc(Cl)cc1NC(=O)CSc1nc2cn(C)nc2c(=O)n1CC1CC1,61.2*,37.7*,67.7*,-30.0,2.0,2.3
O=C(Nc1ccc(S(=O)(=O)Nc2cc(Cl)cc(Cl)c2)cc1)c1c(F)cccc1Cl,-11.0,9.2,43.5*,11.7,4.4,34.3*
COc1cc(OC)c2c(=O)cc(-c3ccccc3)oc2c1,0.1,-6.5,-3.4,-19.3,0.7,-3.9
COc1ccc(S(=O)(=O)N2CCN(C(=O)CCCc3c[nH]c4ccccc34)CC2)cc1,4.9,6.8,10.1,5.4,5.4,4.6
O=C(Cn1cnc2sc(-c3ccccc3)cc2c1=O)N(Cc1ccccc1F)C1CC1,15.6,7.7,34.4*,4.2,-0.4,4.7
COc1ccc(C2Nc3ccccc3C(=O)N2c2ccc3c(c2)OCO3)cc1O (configuration not stated),56.6*,9.7,45.2*,-2.4,3.1,-0.6
COc1cccc(N2CCN(c3ccc4nnc(CCC(=O)NCCC5=CCCCC5)n4n3)CC2)c1,69.2*,2.0,x,-0.7,6.6,-7.2
COc1ccc(NC(=O)Cn2c(=O)n(Cc3ccco3)c(=O)c3ccc(C(=O)NC4CCCC4)cc32)cc1,60.2*,9.2,11.1,13.3,0.7,49.0*
O=C(CSc1nc2ccccc2[nH]1)c1ccccc1F,-0.9,-6.5,-36.6,-1.9,0.1,1.0
CC(c1ccncc1)n1nccc1NC(=O)c1cccnc1SC(F)F (configuration not stated),-7.8,-21.6,-8.2,0.1,-1.2,-2.6
O=C(Cn1cc(C(=O)C2CC2)c2ccccc21)NCCOc1ccc(Cl)cc1,31.8*,13.1,19.8,10.2,0.0,1.1
Cc1ccc(S(=O)(=O)N2CCCCC2)cc1NC(=O)COC(=O)c1ccccc1Nc1ccccc1,-2.5,13.0,2.5,0.6,-1.1,0.1
